# Screens as filed in PubChem.
# LASV entry inh: inhibitors of Lassa virus binding or cell entry. Lassa virus pseudotype entry inhibition, cell reporter. Potency, µM (doses to about 37.9 µM), without a hit: at the top dose activity change, negative = inhibition, actives largely listed as inhibitors. actives 1.2% (n = 300,000); calls by dose curve; tested in HEK293 cells; further: potency means the concentration at half of the fitted maximal effect; on the % scale 0 is the no-effect control and ±100 the full control effect; nearly all actives have a fitted effect of over 50% in size
# Pf growth 48h: P. falciparum growth inhibition at 48 hours (one generation) | P. falciparum luciferase growth in erythrocytes, 48 h | actives 5.9% (n = 310,000) | Potency, µM (titrated, usually from 28.7 µM), for the others: at the top dose activity change, negative = inhibition, most hits filed as inhibitors; further: potency means the concentration at half of the fitted maximal effect; on the % scale 0 is the no-effect control and ±100 the full control effect
#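 Luciferase-expressing parasites in RBCs, 2% Hct / 0.1% parasitemia final; RPMI 1640 + 0.5% Albumax; 37 C, 5% CO2, one generation; luminescence read-out, lower signal = inhibition.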
# Cycloheximide cs: counter-screen for Shiga toxin inhibitors: cycloheximide protein synthesis inhibition. cell reporter, cycloheximide protein synthesis inhibition counterscreen. max response, %. actives 12% (n = 300,000). AID 2314; in the data active means max response mostly above about 13%, no sharp cut-off; inactive means mostly below about 14%; further: read at 38.3 µM for the half of the compounds with a filed dose; 0% is about no effect
# Pf growth 96h: P. falciparum growth inhibition at 96 hours; P. falciparum luciferase reporter growth, 96 h; Potency, µM (series often up to 28.7 µM), without a hit: at the top dose activity change, negative = inhibition, usual class: inhibitors; actives 6.9% (n = 320,000); AID 504834; further: potency means the concentration at half of the fitted maximal effect; on the % scale 0 is the no-effect control and ±100 the full control effect
#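 Plates of compound plus infected erythrocytes (2% hematocrit, 0.05% parasitemia final) incubate 96 hours, 37 C, 5% CO2. Detection reagent added; reduced luminescence from the parasites' luciferase reporter flags inhibition.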
# Shiga inhibitor: inhibitors of Shiga toxin in Vero cells; Vero cells, Shiga toxin protein synthesis inhibition reporter; inhibition, % at 38.7 µM; actives 9.2% (n = 290,000); AID 2315; in the data active means inhibition mostly above about 28%, no sharp cut-off; inactive means mostly below about 43%; further: 0% is about no effect
# Marburg entry inh: Marburg virus entry inhibition; Marburg virus pseudotyped entry inhibition, cell reporter; Potency, µM (top dose mostly 37.8 µM), for the others: at the highest dose activity change, negative = inhibition, actives largely listed as inhibitors; actives 1.8% (n = 300,000); AID 540276; calls by dose curve; tested in HEK293 cells; further: potency means the concentration at half of the fitted maximal effect; on the % scale 0 is the no-effect control and ±100 the full control effect
# * = called active by the depositor; ? = inconclusive; nt = not tested or not shown; [ ] = another dose, or the depositor's remark. An excerpt weighted towards active compounds, which were near 19% of everything screened. Unless noted, the call rests on the fitted dose curve; in most records, active means well fitted inhibition curve with a large enough effect; inconclusive means small, poorly fitted or top-dose-only effect, or another doubt; inactive means no such curve, though single readings can be large or run the other way.
SMILES,LASV entry inh,Pf growth 48h,Cycloheximide cs,Pf growth 96h,Shiga inhibitor,Marburg entry inh
O=C(Nc1ccc(SC(F)F)cc1)C1=COCCO1,?,140.9%,34.0*,1.65µM*,70.4*,?
C/C(=N\Nc1c(F)c(F)c(Br)c(F)c1F)c1ccncc1,-1.6%,-4.4%,-3.0,?,16.6,0.2%
CCOC(=O)c1csc(NC(=O)CSc2nnnn2-c2ccc3c(c2)OCCO3)n1,-7.5%,?,0.8,?,6.7,-5.4%
O=S(=O)(Nc1ccc(Cc2ccncc2)cc1)c1ccc(Cl)c(Cl)c1,-25.3%,?,-2.1,?,-13.3,?
COc1ccc(NC(=O)c2ccc(CNc3c(NC4CCCCC4)c(=O)c3=O)cc2)cc1OC,-2.0%,nt,4.0,14.7µM*,19.7,?
O=C(Oc1cccccc1=O)c1ccccc1,nt,?,-1.2,14.7µM*,5.8,nt
CN1CCN(CC(O)Cn2c3ccccc3c3ccccc32)CC1 (stereo not drawn),nt,?,-8.7,-2.1%,-1.0,nt
Cc1nn(-c2ccccc2)c(C)c1/C=N/n1c(-c2ccc(C(C)(C)C)cc2)n[nH]c1=S,0.112µM*,?,-2.4,2.7%,-5.5,-25.7%
O=c1oc2ccccc2cc1-c1cn2ccccc2n1,1.78µM*,1.6%,-0.9,-21.3%,8.5,?
CC(=O)Nc1ccc(/C=C/c2nc3ccccc3[nH]c2=O)cc1,?,35.7%,8.6,13.1%,59.1,12.3%[46.1 µM]
O=C(O)c1ccc(-c2nc(-c3ccc(Cl)cc3Cl)cs2)cc1,-10.7%[46.1 µM],244.1%,33.8*,225.3%,77.1*,?
CN(NS(=O)(=O)c1ccc(F)cc1)c1ncc(C(F)(F)F)cc1Cl,-12.0%,366.8%,-2.4,?,-1.5,7.5%[46.1 µM]
O=C(CC1CC2CCC1C2)NCc1cccs1 (stereo not drawn),18.4%,26.2%,15.5*,18.2%,51.9,-0.7%
CNC(=O)/C(C#N)=C/c1cc(C)n(-c2ccc(N3CCOCC3)cc2)c1C,nt,72.2%,12.2,16.2%,1.7,1.8%
CC(=O)N1CCN(S(=O)(=O)c2ccc3c(c2)CCC(=O)N3)CC1,nt,26.8%,nt,98.2%,nt,nt
O=C(Nc1cc(Cl)ccc1N1CCOCC1)c1ccc(F)c(S(=O)(=O)N2CCOCC2)c1,22.0%,?,nt,?,nt,24.1%
COc1ccc(/C=N/NC(=O)CNS(=O)(=O)c2ccccc2)cc1,9.1%,-22.0%,nt,?,nt,29.5%
CC1CCCN(CCS(=O)(=O)c2ccccc2)C1 (stereo not drawn),9.3%[46.1 µM],nt,nt,nt,nt,?
COc1ccc2c(c1)c1ccc3c(c1n2C)C(=O)C=CC3=O,nt,?,0.4,?,-8.4,nt
COc1ccc(OCc2ccc(-c3nc(C#N)c(N4CCC(C)CC4)o3)o2)cc1,?,nt,nt,nt,nt,-10.2%[46.1 µM]
CCCCN(C)CCN1C(=O)C2C(C(=O)Nc3ccc(Cl)cc3)C3C=CC2(O3)C1C(=O)NC1CCCCC1 (stereo not drawn),-0.1%[46.1 µM],10.4µM*,-7.0,-3.1%,-2.7,?
CCCC(=O)N1CCN(c2ccc(NC(=O)c3ccc(Br)o3)cc2)CC1,0.6%,-29.5%,5.3,nt,17.6,-3.5%
Cc1ccc(OCc2ccc(C(=O)NN)o2)c([N+](=O)[O-])c1,nt,-15.2%,36.9*,?,35.9,nt
CCOC(=O)/C(=C\c1ccc(N2CCC(c3ccccc3)=N2)cc1)C(C)=O,7.94µM*,nt,nt,nt,nt,2.82µM*
CCc1ccc(C2NC(c3ccc(CC)cc3)C([N+](=O)[O-])C(C)(C)C2[N+](=O)[O-])cc1 (stereo not drawn),11.2%,?,-4.3,13.1µM*,-11.8,-18.0%
CCSC1=C(C#N)C(c2cccc(OC)c2)CC(=O)N1 (stereo not drawn),-2.1%,-25.7%,-2.4,-13.3%,-3.6,26.1%
O=C(NCc1csc(-c2cccs2)n1)c1ccsc1,8.1%[46.1 µM],71.4%,22.3*,45.5%,55.5*,8.8%[46.1 µM]
CC1CC(C)CN(CCOCCSc2ccc(Cl)cc2)C1 (stereo not drawn),?,?,-4.9,15.8%,-5.1,7.08µM*
CN1CCN(c2nc3c(c(=O)[nH]c(=O)n3C)n2CCOc2ccccc2)CC1,9.1%,7.5%,-2.0,101.0%,-1.5,21.2%
CC(COc1ccc(/C=C/c2ccccc2)cc1)[N+](C)(C)C (stereo not drawn),?,1.31µM*,nt,0.928µM*,nt,?
